Screening data (PubChem)
In the library only some 5.7% were active in any assay of this set; here they are far more common.
NR3A LBD binder – binders of NR3A ligand-binding domain, primary screen, biophysical, differential scanning fluorimetry, uHTS | NR3A LBD differential scanning fluorimetry, Tm shift; 0% = protein alone, 100% = glycine-bound protein | 340,000 tested, 2.5% active | Tm shift relative to glycine control, % at 25 µM | Glutamate receptor ionotropic, NMDA 3A (GRIN3A) ligand-binding domain;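 active = melting temperature shift of at least 10% of the positive control shift, at one fixed dose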
MPTP block – mitochondrial permeability transition pore inhibitors, primary screen, biochemical, isolated mouse mitochondria, absorbance | Ca2+ swelling absorbance, 30 min | inhibition, % at 10 µM | 360,000 tested, 1.4% active;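 active = inhibition of 50% or more, scaled per plate between neutral and stimulator controls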;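 note: 0% = DMSO wells given calcium and 100% = 1 mM EGTA wells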
rCAG RNA binder – binders of r(CAG) RNA repeats, primary screen, biochemical, fluorescence | r(CAG) RNA repeat, TO-PRO-1 dye displacement fluorescence | inhibition, % at 3 µM | 370,000 tested, 1.3% active;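 active = inhibition above the plate cutoff, the mean of all test compounds on that plate plus 3 SD, cut at about 35% in these data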;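 note: 0% = DMSO alone and 100% = 100 µM mitoxantrone as full dye displacement; higher means more dye released from RNA so lower well fluorescence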
Myeloid diff 2 – induction of myeloid progenitor differentiation, primary screen, cell-based, flow cytometry, MLPCN library; calls only at 10 µM; AID 624256, 2012; ER-HoxA9 myeloid progenitors, lysozyme-GFP differentiation; 360,000 tested, 1% active;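 active = normalized GFP-positive differentiation at or above the plate's own cutoff, the solvent-only control mean plus 3 SD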;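 note: cells exposed to compound for four days before flow analysis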
FAS-TE inh – FAS thioesterase domain inhibitors, primary screen, biochemical, fluorescence intensity, uHTS; Fatty acid synthase (Homo sapiens), P49327; recombinant FAS-TE, OMFH fluorogenic substrate, fluorescence endpoint; inhibition, % at 15 µM; 360,000 tested, 0.67% active;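 active = compounds whose normalised, plate-corrected inhibition of enzyme fluorescence in the single-dose primary screen is 50% or more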;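 note: 0% = DMSO with enzyme and 100% = substrate without enzyme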
Target sequence (P49327 whole entry, looked up, the tested form may be a part): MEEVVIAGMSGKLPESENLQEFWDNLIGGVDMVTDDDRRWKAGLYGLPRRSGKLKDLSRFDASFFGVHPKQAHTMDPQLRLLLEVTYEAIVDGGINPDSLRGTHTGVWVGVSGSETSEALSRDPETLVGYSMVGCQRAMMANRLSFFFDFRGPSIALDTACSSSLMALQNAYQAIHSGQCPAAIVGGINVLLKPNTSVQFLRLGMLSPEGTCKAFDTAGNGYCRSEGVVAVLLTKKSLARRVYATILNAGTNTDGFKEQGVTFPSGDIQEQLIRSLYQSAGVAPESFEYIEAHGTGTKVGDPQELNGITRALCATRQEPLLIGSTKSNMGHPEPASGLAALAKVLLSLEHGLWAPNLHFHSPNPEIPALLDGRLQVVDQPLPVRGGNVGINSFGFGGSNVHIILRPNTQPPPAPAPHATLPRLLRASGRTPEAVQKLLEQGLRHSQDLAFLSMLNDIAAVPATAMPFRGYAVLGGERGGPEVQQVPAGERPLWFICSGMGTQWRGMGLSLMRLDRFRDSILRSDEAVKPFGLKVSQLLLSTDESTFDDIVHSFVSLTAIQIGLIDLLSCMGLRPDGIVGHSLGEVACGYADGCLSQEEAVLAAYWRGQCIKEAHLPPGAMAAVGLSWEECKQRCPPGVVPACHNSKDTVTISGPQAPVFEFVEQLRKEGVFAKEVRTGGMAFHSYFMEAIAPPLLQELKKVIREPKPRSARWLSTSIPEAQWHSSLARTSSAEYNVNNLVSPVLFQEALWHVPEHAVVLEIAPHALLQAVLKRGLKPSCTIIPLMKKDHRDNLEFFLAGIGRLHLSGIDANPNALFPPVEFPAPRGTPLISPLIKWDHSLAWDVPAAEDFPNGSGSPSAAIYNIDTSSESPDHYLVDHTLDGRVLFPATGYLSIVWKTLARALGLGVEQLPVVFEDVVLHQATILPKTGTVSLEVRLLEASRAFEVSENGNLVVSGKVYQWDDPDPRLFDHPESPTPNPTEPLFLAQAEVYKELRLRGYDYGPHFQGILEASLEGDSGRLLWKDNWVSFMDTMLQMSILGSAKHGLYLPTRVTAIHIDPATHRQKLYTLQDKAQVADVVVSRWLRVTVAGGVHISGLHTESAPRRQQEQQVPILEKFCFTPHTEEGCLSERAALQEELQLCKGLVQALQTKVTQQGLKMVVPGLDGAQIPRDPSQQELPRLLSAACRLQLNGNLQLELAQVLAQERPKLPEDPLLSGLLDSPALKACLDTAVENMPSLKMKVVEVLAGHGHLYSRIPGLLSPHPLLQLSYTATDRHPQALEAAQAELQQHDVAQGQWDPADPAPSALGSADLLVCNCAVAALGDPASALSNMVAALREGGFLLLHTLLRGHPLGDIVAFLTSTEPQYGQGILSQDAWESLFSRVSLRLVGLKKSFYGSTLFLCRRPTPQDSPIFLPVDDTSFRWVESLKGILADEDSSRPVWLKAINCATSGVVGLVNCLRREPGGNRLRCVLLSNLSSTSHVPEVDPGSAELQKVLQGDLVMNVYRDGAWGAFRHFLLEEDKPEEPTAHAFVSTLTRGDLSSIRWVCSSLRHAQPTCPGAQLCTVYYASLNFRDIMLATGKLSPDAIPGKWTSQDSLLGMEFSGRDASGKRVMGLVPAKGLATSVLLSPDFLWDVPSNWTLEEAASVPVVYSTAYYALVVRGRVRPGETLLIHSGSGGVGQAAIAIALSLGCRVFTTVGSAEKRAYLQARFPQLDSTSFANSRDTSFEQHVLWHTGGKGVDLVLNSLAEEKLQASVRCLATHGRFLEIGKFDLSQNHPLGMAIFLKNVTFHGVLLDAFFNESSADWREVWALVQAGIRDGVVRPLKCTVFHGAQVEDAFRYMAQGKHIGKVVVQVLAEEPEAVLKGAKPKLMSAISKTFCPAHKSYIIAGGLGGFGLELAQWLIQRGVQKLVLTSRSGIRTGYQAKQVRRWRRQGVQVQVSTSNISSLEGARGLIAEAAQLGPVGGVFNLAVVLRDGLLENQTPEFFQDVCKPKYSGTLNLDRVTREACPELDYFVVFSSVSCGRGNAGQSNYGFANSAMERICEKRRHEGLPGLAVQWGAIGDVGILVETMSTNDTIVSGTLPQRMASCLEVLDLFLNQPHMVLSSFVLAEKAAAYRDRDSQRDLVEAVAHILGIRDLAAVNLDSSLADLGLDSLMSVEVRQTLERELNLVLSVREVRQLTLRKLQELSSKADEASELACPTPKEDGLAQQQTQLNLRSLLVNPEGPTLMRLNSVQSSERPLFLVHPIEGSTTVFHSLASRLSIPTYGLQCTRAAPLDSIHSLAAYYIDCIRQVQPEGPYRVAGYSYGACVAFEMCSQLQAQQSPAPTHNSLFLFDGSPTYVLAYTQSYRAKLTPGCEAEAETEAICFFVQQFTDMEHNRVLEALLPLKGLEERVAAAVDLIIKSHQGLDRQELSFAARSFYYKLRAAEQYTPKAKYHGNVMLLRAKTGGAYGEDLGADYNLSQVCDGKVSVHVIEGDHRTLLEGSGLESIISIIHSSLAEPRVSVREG
* hit, by the source's call; i = inactive; x = no result given; + = active, no number.

SMILES | NR3A LBD binder | MPTP block | rCAG RNA binder | Myeloid diff 2 | FAS-TE inh
O=C(CSc1nc(-c2ccccc2)c(-c2ccccc2)[nH]1)Nc1ccc2c(c1)OCO2 | 13* | -2 | 7 | i | 5
COc1ccc2cc(C(=O)N/N=C/c3sc4ccccc4c3O)ccc2c1 | 12* | 22 | 33 | i | -10
CN(C)c1cccc(F)c1C(=O)NC(=O)Nc1ccc(Cl)cc1 | 11* | 1 | 1 | x | 16
CN1C(=O)c2cc(NS(=O)(=O)c3ccc(F)cc3)ccc2OC[C@H]2O[C@@H](CC(=O)NCC(F)(F)F)CC[C@@H]21 | x | x | 1 | x | x
C=CCn1c(=O)/c(=C2/SC(C)=C(C)N2CC)s/c1=C1/C(=O)N(CC)C(=S)N1c1ccccc1 | 0 | 1 | 0 | + | -3
Fc1ccc(CNc2nc(-c3ccccc3)nc3ccccc23)cc1 | 21* | 2 | 5 | i | 31
O=S(=O)(N/N=C1/CCCc2ccccc21)c1ccc(Br)cc1 | -4 | 1 | 14 | i | 19
Cc1ccc(NC(=S)Nc2ccc3cn[nH]c3c2)cc1 | 19* | 0 | 2 | i | -22
COc1ccc(-c2c(Cc3ccccc3)nc(NC(=O)c3ccccc3)n2C)cc1 | x | x | 6 | x | x
CCCCN1CC(COCc2ccccc2)Oc2ccccc2S1(=O)=O (stereo not given) | 17* | -1 | 1 | i | 28
COc1ccc(-n2c(COc3ccccc3)nnc2SCC(=O)Nc2ccc(OCc3ccccc3)cc2)cc1 | x | x | 10 | x | x
CCOC(CNC(=O)C(=O)Nc1cc2c3c(c1)CCC(=O)N3CCC2)OCC | -1 | -1 | -4 | i | -6
CCC(C)NC(=S)Nc1ccc2nc(N3CCOCC3)cc(C)c2c1 (stereo not given) | 0 | 0 | 1 | i | -16
COc1ccc(C(=O)NNC(=O)c2ccccc2[N+](=O)[O-])cc1[N+](=O)[O-] | -1 | 0 | -3 | i | 2
COc1ccc(OCCCC(=O)Nc2ccc(N3CCOCC3)cc2)cc1 | 28* | 0 | 0 | i | -11
COc1ccccc1N1CCN(C(CNS(=O)(=O)c2ccc(C)cc2)c2cccnc2)CC1 (stereo not given) | 16* | 2 | 1 | i | -5
CCOC(=O)CN1C(=O)N[C@@H](CCc2ccccc2)[C@H](C(=O)OC)[C@H]1C | -4 | 0 | -6 | i | -7
Cc1ccc(C)c(Cn2nnc3c(=O)[nH]c(C4CCN(S(=O)(=O)c5ccc(S(=O)(=O)NC6CC6)cc5)CC4)nc32)c1 | 12* | -1 | 17 | i | 23
COc1ccc(CC(N)c2csc(NC(=O)Nc3cc(OC)ccc3OC)n2)cc1 (stereo not given) | x | 3 | 13 | i | -11
N#Cc1ccc(-c2cccnc2)nc1SCC(=O)c1ccccc1 | 2 | 0 | 12 | + | 48
COc1cc2c(cc1NC(=O)c1cccc([N+](=O)[O-])c1C)oc1ccccc12 | 20* | 1 | x | i | 35
Cc1cc(C(=O)N/N=C/c2ccc(-c3cccc(Cl)c3Cl)o2)n[nH]1 | 13* | 7 | 2 | i | -8
COc1ccccc1NC(=O)Nc1nc(C(N)Cc2ccc(Cl)cc2)cs1 (stereo not given) | x | 3 | 16 | i | -9
CS(=O)(=O)Nc1nnc(Cc2ccccc2)s1 | 11* | -5 | 7 | i | -2
O=C(CSc1nc2ccccc2n1CCc1ccccc1)N1CCOCC1 | -4 | -1 | 3 | i | -4
SMILES | NR3A LBD binder | MPTP block | rCAG RNA binder | Myeloid diff 2 | FAS-TE inh
COc1ccc(NC(=O)CCN2C(=O)C3CC=C(Cl)CC3C2=O)cc1 (stereo not given) | 32* | 0 | 0 | i | -12
O=C(CSc1nnc(-c2cccnc2)n1-c1ccc(Cl)cc1)c1ccc2ccccc2c1 | x | x | 7 | x | x
FC(F)(F)c1cc(-c2cccs2)nc(-n2cc(Cl)cn2)n1 | -1 | 0 | -2 | i | 12
C=CCN1[C@@H](C)COc2cccc(N3CCSCC3)c2S1(=O)=O | x | x | 0 | x | x
COC(=O)c1sc2nc[nH]c(=O)c2c1C | 1 | -1 | 1 | i | -9
COC(=O)c1cc(NC(=O)CSc2nncn2C)cc(C(=O)OC)c1 | 11* | -2 | 1 | i | -11
CC(=O)NCCn1c(SCc2ccc(C)cc2C)nc2ccccc2c1=O | -4 | 3 | 19 | i | 0
COc1ccc(C#Cc2ccc3c(c2)c(=O)c2ccccc2n3C)cc1 | 12* | 0 | 7 | i | 24
COC(=O)[C@H]1C[C@@]2(Oc3ccc(Br)cc3)c3ccccc3N(C(=O)OC(C)(C)C)[C@H]2N1C(=O)OC(C)(C)C | x | x | 1 | x | x
